# Assay results as given in PubChem BioAssay AID1159580 (chemical genetic matrix, 2015).
# “And” between values parts separate entries of the source, which are not always exact repeats. Identical values can stand only once. In all, about 5,500 compounds went through this assay and about 2,000 (36%) were called active. Another 18% or so got no clear call; they are omitted. Rule as the data show it: active = normalized growth mostly below about 0.91 (no sharp cut-off); inconclusive = no clear call, values can overlap the other calls; inactive = mostly above about 0.92. This is one part of the list.
# Assay: chemical genetic growth profiling, strain panel (AID 1159580);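 also: tested at 20 µM; growth read once vehicle control cultures reached saturation at 30 °C; 1 = growth at the plate median or of vehicle wells; lower values mean less growth of the strain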
# Conditions: S. cerevisiae deletion strains, growth OD
smiles,measurement,setting,value
COc1ccc(-c2cc(=O)c3c(OC(C)=O)cc(OC(C)=O)cc3o2)cc1,normalized growth,"locus YAL013W, strain DEP1, stronger effect = lower value",0.955 (inactive)
same,normalized growth,"locus YAL021C, strain ccr4, stronger effect = lower value",0.947 (inactive)
same,normalized growth,"locus YAL026C, strain drs2, stronger effect = lower value",1.01 (inactive)
same,normalized growth,"locus YAL030W, strain snc1, stronger effect = lower value",0.99 (inactive)
same,normalized growth,"locus YBL061C, strain skt5, stronger effect = lower value",0.974 (inactive)
same,normalized growth,"locus YBR009C, strain hhf1, stronger effect = lower value",0.972 (inactive)
same,normalized growth,"locus YBR021W, strain FUR4, stronger effect = lower value",0.916 (inactive)
same,normalized growth,"locus YBR023C, strain chs3, stronger effect = lower value",0.972 (inactive)
same,normalized growth,"locus YBR171W, strain sec66, stronger effect = lower value",0.996 (inactive)
same,normalized growth,"locus YBR229C, strain ROT2, stronger effect = lower value",0.982 (inactive)
same,normalized growth,"locus YBR231C, strain swc5, stronger effect = lower value",0.922 (inactive)
same,normalized growth,"locus YBR279W, strain paf1, stronger effect = lower value",0.988 (inactive)
same,normalized growth,"locus YCL011C, strain gbp2, stronger effect = lower value",0.989 (inactive)
same,normalized growth,"locus YCL016C, strain dcc1, stronger effect = lower value",0.991 (inactive)
same,normalized growth,"locus YCL029C, strain bik1, stronger effect = lower value",0.958 (inactive)
same,normalized growth,"locus YCL061C, strain MRC1, stronger effect = lower value",0.989 (inactive)
same,normalized growth,"locus YCL069W, strain vba3, stronger effect = lower value",0.983 (inactive)
same,normalized growth,"locus YCR088W, strain abp1, stronger effect = lower value",0.996 (inactive)
same,normalized growth,"locus YDL005C, strain med2, stronger effect = lower value",0.991 (inactive)
same,normalized growth,"locus YDL035C, strain GPR1, stronger effect = lower value",0.975 (inactive)
same,normalized growth,"locus YDL040C, strain nat1, stronger effect = lower value",0.986 (inactive)
same,normalized growth,"locus YDL074C, strain BRE1, stronger effect = lower value",0.861 (inactive)
same,normalized growth,"locus YDL101C, strain DUN1, stronger effect = lower value",0.958 (inactive)
same,normalized growth,"locus YDL134C, strain PPH21, stronger effect = lower value",0.956 (inactive)
same,normalized growth,"locus YDL185W, strain tfp1, stronger effect = lower value",0.93 (inactive)
same,normalized growth,"locus YDL192W, strain arf1, stronger effect = lower value",0.965 (inactive)
same,normalized growth,"locus YDR001C, strain nth1, stronger effect = lower value",0.987 (inactive)
same,normalized growth,"locus YDR069C, strain doa4, stronger effect = lower value",0.981 (inactive)
same,normalized growth,"locus YDR101C, strain arx1, stronger effect = lower value",1 (inactive)
same,normalized growth,"locus YDR137W, strain rgp1, stronger effect = lower value",0.934 (inactive)
same,normalized growth,"locus YDR150W, strain NUM1, stronger effect = lower value",0.976 (inactive)
same,normalized growth,"locus YDR159W, strain sac3, stronger effect = lower value",0.974 (inactive)
same,normalized growth,"locus YDR162C, strain NBP2, stronger effect = lower value",0.948 (inactive)
same,normalized growth,"locus YDR195W, strain ref2",1 (inactive)
same,normalized growth,"locus YDR297W, strain sur2, stronger effect = lower value",0.98 (inactive)
same,normalized growth,"locus YDR318W, strain mcm21, stronger effect = lower value",0.936 (inactive)
same,normalized growth,"locus YDR334W, strain swr1, stronger effect = lower value",0.987 (inactive)
same,normalized growth,"locus YDR335W, strain msn5, stronger effect = lower value",0.995 (inactive)
same,normalized growth,"locus YDR388W, stronger effect = lower value",0.973 (inactive)
same,normalized growth,"locus YDR392W, strain spt3, stronger effect = lower value",0.646 (active)
same,normalized growth,"locus YDR502C, strain sam2, stronger effect = lower value",0.94 (inactive)
same,normalized growth,"locus YEL003W, strain gim4, stronger effect = lower value",0.968 (inactive)
same,normalized growth,"locus YEL037C, strain rad23, stronger effect = lower value",1 (inactive)
same,normalized growth,"locus YEL061C, strain CIN8 (second series), stronger effect = lower value",0.991 (inactive)
same,normalized growth,"locus YEL061C, strain CIN8, stronger effect = lower value",0.982 (inactive)
same,normalized growth,"locus YER015W, strain faa2, stronger effect = lower value",0.97 (inactive)
same,normalized growth,"locus YER016W, strain bim1, stronger effect = lower value",0.991 (inactive)
same,normalized growth,"locus YER110C, stronger effect = lower value",0.95 (inactive)
same,normalized growth,"locus YER111C, strain swi4, stronger effect = lower value",1 (inactive)
same,normalized growth,"locus YER155C, strain BEM2 (second series), stronger effect = lower value",0.846 (active)
same,normalized growth,"locus YER155C, strain BEM2, stronger effect = lower value",0.942 (inactive)
same,normalized growth,"locus YER167W, strain BCK2, stronger effect = lower value",0.993 (inactive)
same,normalized growth,"locus YFR010W, strain ubp6, stronger effect = lower value",1 (inactive)
same,normalized growth,"locus YGL078C, strain dbp3, stronger effect = lower value",0.961 (inactive)
same,normalized growth,"locus YGL086W, strain mad1, stronger effect = lower value",0.976 (inactive)
same,normalized growth,"locus YGL167C, strain pmr1, stronger effect = lower value",0.992 (inactive)
same,normalized growth,"locus YGL173C, strain kem1, stronger effect = lower value",0.982 (inactive)
same,normalized growth,"locus YGL227W, strain vid30, stronger effect = lower value",0.98 (inactive)
same,normalized growth,"locus YGL240W, strain doc1, stronger effect = lower value",0.985 (inactive)
same,normalized growth,"locus YGL248W, strain PDE1, stronger effect = lower value",0.935 (inactive)
same,normalized growth,"locus YGL253W, strain hxk2, stronger effect = lower value",0.97 (inactive)
same,normalized growth,"locus YGR135W, strain pre9, stronger effect = lower value",0.905 (inactive)
same,normalized growth,"locus YGR252W, strain gcn5, stronger effect = lower value",0.86 (inactive)
same,normalized growth,"locus YHR013C, strain ard1, stronger effect = lower value",0.968 (inactive)
same,normalized growth,"locus YHR027C, strain rpn1, stronger effect = lower value",0.991 (inactive)
same,normalized growth,"locus YHR030C, strain SLT2, stronger effect = lower value",0.972 (inactive) and 0.893 (inactive)
same,normalized growth,"locus YHR079C, strain IRE1 (second series), stronger effect = lower value",0.972 (inactive)
same,normalized growth,"locus YHR079C, strain IRE1, stronger effect = lower value",0.864 (inactive)
same,normalized growth,"locus YHR094C, strain hxt1, stronger effect = lower value",0.97 (inactive)
same,normalized growth,"locus YHR129C, strain ARP1, stronger effect = lower value",0.938 (inactive)
same,normalized growth,"locus YHR142W, strain chs7, stronger effect = lower value",0.951 (inactive)
same,normalized growth,"locus YHR200W, strain rpn10, stronger effect = lower value",0.959 (inactive)
same,normalized growth,"locus YIL066C, strain RNR3, stronger effect = lower value",0.994 (inactive)
same,normalized growth,"locus YIL073C, strain SPO22, stronger effect = lower value",0.852 (inactive)
same,normalized growth,"locus YIL125W, strain kgd1, stronger effect = lower value",0.991 (inactive)
same,normalized growth,"locus YIR030C, strain dcg1, stronger effect = lower value",0.955 (inactive)
same,normalized growth,"locus YJL092W, strain hpr5, stronger effect = lower value",1 (inactive)
same,normalized growth,"locus YJL095W, strain BCK1 (second series), stronger effect = lower value",0.992 (inactive)
same,normalized growth,"locus YJL095W, strain BCK1, stronger effect = lower value",0.884 (inactive) and 0.878 (active)
same,normalized growth,"locus YJL115W, strain asf1, stronger effect = lower value",0.989 (inactive)
same,normalized growth,"locus YJL129C, strain trk1, stronger effect = lower value",0.937 (inactive)
same,normalized growth,"locus YJL134W, strain LCB3, stronger effect = lower value",0.979 (inactive)
same,normalized growth,"locus YJL154C, strain vps35, stronger effect = lower value",0.997 (inactive)
same,normalized growth,"locus YJL164C, strain tpk1, stronger effect = lower value",0.98 (inactive)
same,normalized growth,"locus YJL166W, strain qcr8, stronger effect = lower value",0.953 (inactive)
same,normalized growth,"locus YJL168C, strain set2, stronger effect = lower value",0.97 (inactive)
same,normalized growth,"locus YJL187C, strain SWE1 (second series), stronger effect = lower value",0.927 (inactive)
same,normalized growth,"locus YJL187C, strain SWE1, stronger effect = lower value",1.01 (inactive)
same,normalized growth,"locus YJR043C, strain POL32, stronger effect = lower value",0.974 (inactive)
